Assay outcomes (PubChem BioAssay)
Hits are enriched below; roughly 2.6% of the tested compounds scored in any of these assays.
ABHD5-PLIN5 inh = inhibitors of human ABHD5-perilipin-5 interaction. Q00G26+Q8WTS1. Split G. princeps luciferase complementation, luminescence, 4 h. inhibition, % at 4 µM. 360,000 compounds, 0.78% hits. AID 602281;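 active means inhibition above the mean inhibition across every tested compound plus 3 SD, cut at about 22% in these data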;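 further: 0% = DMSO only wells and the 100% control is not disclosed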
TLR4-MyD88 BLA = TLR4-MyD88 interaction inhibition in cells. O00206+Q99836. HeLa CL3-4 TLR4/MyD88 BLA complementation, FRET ratio. inhibition, % at 8.4 µM. 200,000 compounds, 0.18% hits; in the data active means inhibition above about 25%;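 further: 0% = vehicle and 100% = reference inhibitor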
PRMT1 inh = PRMT1 (human) inhibition, primary screen; 370,000 compounds, 1.3% hits; recombinant PRMT1, activity-based probe fluorescence polarization; inhibition, % at 2.79 µM; Q99873; AID 652257;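 active means inhibition above about 21% made by adding two undisclosed values, limit read from the data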
NOD2 RIPK2 PPI = blocks binding of human NOD2 to RIPK2 | CHO BLA complementation NOD2-RIPK2, CCF4 ratio | 360,000 compounds, 0.38% hits | inhibition, % at 4.98 µM; in the data active means inhibition above about 21%;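 further: 0% = vehicle only and 100% = reference blocker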
TLR9-MyD88 block = blocks human TLR9 binding to MyD88 | Q9NR96+Q99836 | CHO BLA complementation TLR9-MyD88, CCF4 FRET ratio | inhibition, % at 4.98 µM | 340,000 compounds, 0.21% hits | AID 504734;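 active means inhibition above the mean over all tested compounds plus 3 SD, cut at about 21% in these data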;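 further: 0% = DMSO only wells and 100% = clavulanate BLA inhibitor control wells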
Target sequence (Q99836 whole entry, looked up): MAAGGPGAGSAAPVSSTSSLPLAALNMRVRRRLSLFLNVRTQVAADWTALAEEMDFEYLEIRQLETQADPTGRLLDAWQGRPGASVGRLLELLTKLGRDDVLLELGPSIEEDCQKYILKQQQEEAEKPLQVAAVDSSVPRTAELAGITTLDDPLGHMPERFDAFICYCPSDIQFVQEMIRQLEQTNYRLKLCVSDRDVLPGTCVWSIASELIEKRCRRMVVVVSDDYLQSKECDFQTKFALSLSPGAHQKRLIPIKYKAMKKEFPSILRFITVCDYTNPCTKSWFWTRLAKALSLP
Target sequence (Q9NR96 whole entry, looked up): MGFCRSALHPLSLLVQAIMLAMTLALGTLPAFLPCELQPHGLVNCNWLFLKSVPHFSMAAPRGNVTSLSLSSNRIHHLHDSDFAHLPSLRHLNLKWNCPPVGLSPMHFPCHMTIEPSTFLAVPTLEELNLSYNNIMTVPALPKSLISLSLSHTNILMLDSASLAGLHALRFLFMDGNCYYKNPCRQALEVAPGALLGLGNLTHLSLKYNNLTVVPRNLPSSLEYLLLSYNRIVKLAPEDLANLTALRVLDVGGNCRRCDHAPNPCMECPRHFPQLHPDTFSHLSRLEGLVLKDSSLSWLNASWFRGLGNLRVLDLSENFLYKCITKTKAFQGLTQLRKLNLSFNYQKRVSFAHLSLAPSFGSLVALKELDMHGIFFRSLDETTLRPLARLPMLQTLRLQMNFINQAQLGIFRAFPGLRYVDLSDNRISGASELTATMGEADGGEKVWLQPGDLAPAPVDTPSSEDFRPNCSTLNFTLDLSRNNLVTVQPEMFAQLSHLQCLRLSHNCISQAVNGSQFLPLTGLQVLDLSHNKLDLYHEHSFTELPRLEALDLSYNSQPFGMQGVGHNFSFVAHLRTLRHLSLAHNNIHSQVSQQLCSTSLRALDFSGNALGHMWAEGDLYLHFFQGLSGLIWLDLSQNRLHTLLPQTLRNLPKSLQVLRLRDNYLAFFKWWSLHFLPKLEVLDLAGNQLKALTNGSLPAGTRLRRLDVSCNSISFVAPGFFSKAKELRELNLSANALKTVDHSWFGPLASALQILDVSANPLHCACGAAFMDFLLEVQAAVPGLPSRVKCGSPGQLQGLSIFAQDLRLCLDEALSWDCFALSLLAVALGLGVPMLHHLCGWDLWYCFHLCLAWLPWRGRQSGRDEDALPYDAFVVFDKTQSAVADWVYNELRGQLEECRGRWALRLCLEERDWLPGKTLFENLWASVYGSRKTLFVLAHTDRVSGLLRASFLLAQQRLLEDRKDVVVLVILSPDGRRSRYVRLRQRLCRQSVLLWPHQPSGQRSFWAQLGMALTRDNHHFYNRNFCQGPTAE
Exocytosis inh = lytic granule exocytosis inhibition; TALL-104 LAMP-1 surface exposure, flow cytometry; cells stimulated with thapsigargin and PMA; inhibition, % at 10 µM; 360,000 compounds, 0.66% hits;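 active means inhibition above about 55%, limit read from the data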
NOD2-RIPK2 conf = confirmation of human NOD2-RIPK2 interaction inhibitors; shares compounds with NOD2 RIPK2 PPI; CHO cells, NOD2-RIPK2 BLA complementation, CCF4 FRET; inhibition, % at 4.98 µM; 1,200 compounds, 70% hits;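 active means mean inhibition across replicates above a set limit taken from the earlier primary screen, cut at about 21% in these data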;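 further: 0% = DMSO-only wells and the high end = clavulanate BLA-blocked wells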
NOD2 BLA counter = counter-screen for NOD2-RIPK2 interaction inhibitors: BLA reporter; CHO BLA reporter, CCF4 FRET ratio, counterscreen; inhibition, % at 4.98 µM; 1,200 compounds, 57% hits; shares compounds with NOD2 RIPK2 PPI; AID 624371;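 active means mean inhibition above the low-control mean inhibition plus three low-control SD, cut at about 11% in these data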;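 further: 0% = DMSO only wells and 100% = clavulanate high control wells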
Starred values were filed as active, the others as inactive; . = not tested or not shown.

SMILES | ABHD5-PLIN5 inh | TLR4-MyD88 BLA | PRMT1 inh | NOD2 RIPK2 PPI | TLR9-MyD88 block | Exocytosis inh | NOD2-RIPK2 conf | NOD2 BLA counter
CCCCNC(=S)Nc1ccc(-c2nc3ccc(C)cc3s2)cc1 | -4.2 | -6.2 | -1.3 | 23.0* | -9.1 | -2.3 | -0.7 | -2.8
Cn1c(SCc2ccccc2)nccc1=O | 3.5 | . | 3.3 | -14.1 | 0.9 | 1.6 | . | .
Cc1ccc(NS(=O)(=O)c2cc(C(=O)NCCCN(C)C)ccc2Cl)cc1Cl | -0.9 | . | -2.3 | 3.5 | -1.5 | 13.3 | . | .
Cn1c(=O)c(=O)n(C)c2cc(S(=O)(=O)N3CCN(c4ccccc4Cl)CC3)ccc21 | . | . | -5.0 | . | . | . | . | .
COc1ccc(-c2nc(CS(=O)CC(=O)NC3CCCc4ccccc43)c(C)o2)cc1OC (stereo not given) | 1.6 | -10.4 | -0.2 | 26.6* | -3.9 | 1.2 | -8.1 | -6.4
O=C1/C(=C/c2ccc(Br)cc2)Oc2cc(O)ccc21 | 1.9 | . | 6.5 | 25.1* | 17.6 | 5.5 | 37.0* | 41.6*
Cc1ccc(NC(=O)/C(=C\c2ccco2)NC(=O)c2ccco2)cc1 | 5.0 | . | 19.5 | -3.1 | 10.0 | -0.8 | . | .
Cn1c(SCc2cccc([N+](=O)[O-])c2)nc2ccccc2c1=O | -1.7 | . | -2.9 | -4.1 | 1.5 | 0.7 | . | .
Cc1cccc(C)c1NC(=O)C(c1ccc(C#N)cc1)n1c(=O)c(-c2cc3ccccc3[nH]2)nc2ccccc21 (stereo not given) | 3.1 | . | -2.7 | 58.1* | . | 1.6 | 54.8* | 73.5*
COc1ccc(OC)c(/C=C/C(=O)OCC(=O)N2C(C)CCCC2C)c1 (stereo not given) | 4.1 | . | -1.8 | 21.4* | 1.1 | 9.3 | 5.2 | 0.1
COC(=O)[C@]12C[C@H](CC(=O)N3CCN(C(=O)C4CC4)CC3)C(=O)N(CCc3ccc(OC)c(OC)c3)C1=C[C@H](C(C)C)O[C@@H]2C1CC1 | . | . | 0.5 | . | . | . | . | .
Cc1ccc(C)c(Cn2c3ccccc3c3cnn(CC(=O)NCc4ccccn4)c(=O)c32)c1 | 7.9 | . | -0.1 | 8.0 | -4.8 | 2.3 | . | .
O=c1c(-c2cc3ccccc3[nH]2)nc2ccccc2n1C(CCc1ccccc1)c1nc2ccccc2[nH]1 (stereo not given) | -10.4 | . | -2.7 | 38.4* | . | 11.6 | 36.0* | 61.9*
CC1=C/C(=N\OS(=O)(=O)c2ccccc2)C(C)=CC1=O | 7.3 | -0.8 | . | 53.6* | 11.8 | 99.1* | 51.1* | 13.5*
Cc1cccc(C)c1NC(=O)C(c1ccccc1F)n1c(=O)c(-c2cc3ccccc3[nH]2)nc2ccccc21 (stereo not given) | 2.8 | . | -2.4 | 49.8* | . | 1.1 | 46.2* | 68.0*
N#CC(c1c(Cl)cccc1N1CCCCC1)N1CCCCC1 (stereo not given) | . | . | -3.2 | . | . | . | . | .
O=C(CSc1nc2ncc(Br)cc2[nH]1)c1ccc([N+](=O)[O-])cc1 | -2.9 | 4.0 | 1.0 | 21.7* | -5.8 | 4.7 | 13.4 | -4.9
Nc1cc2c(cc1Cl)-c1ccc([N+](=O)[O-])cc1C2=NO | -5.7 | . | 1.1 | 21.6* | -0.2 | -4.6 | 18.4 | 26.2*
Cc1cc(OCC(O)CN(C)C(=O)C(C)Oc2ccccc2)ccc1Cl (stereo not given) | -1.9 | . | -3.8 | -0.8 | 5.9 | 12.0 | . | .
COc1ccc(CC(=O)Nc2ccc(-c3cn4ccc(C)cc4n3)cc2)cc1 | -1.4 | 6.7 | 3.4 | 22.7* | 8.3 | -3.1 | 9.6 | -6.5
O=C1C(=O)c2cccnc2-c2ncccc21 | 100.5* | . | 21.6* | 40.8* | . | 105.1* | 2.9 | 3.8
Cc1cc(OCCn2cc(/C(N)=N/O)c3ccccc32)ccc1Cl | 1.7 | -15.3 | 0.8 | 23.1* | 4.3 | 6.3 | 10.6 | 7.5
COc1ccccc1C(=O)n1nc(-c2ccccc2)nc1NCc1ccco1 | -2.6 | 8.7 | -1.5 | 30.1* | 20.6 | 4.1 | 10.1 | 15.9*
CCc1ccc(C(=O)Cn2ncc(Cl)c(Cl)c2=O)cc1 | 3.1 | 12.4 | 1.3 | 34.3* | 19.3 | 20.6 | 39.9* | 8.7
Cc1ccc2c(c1)C1CS(=O)(=O)N(CCc3ccccc3)CN1C2 (stereo not given) | . | . | 4.5 | . | . | . | . | .
SMILES | ABHD5-PLIN5 inh | TLR4-MyD88 BLA | PRMT1 inh | NOD2 RIPK2 PPI | TLR9-MyD88 block | Exocytosis inh | NOD2-RIPK2 conf | NOD2 BLA counter
CC(C)C[C@@H]1NC(=O)[C@H](Cc2ccccc2)N(C)C(=O)[C@H](C)NC(=O)c2ccccc2NC(=O)[C@H](Cc2ccc(O)cc2)N(C)C1=O | 2.0 | . | 2.5 | -6.2 | -3.9 | 15.6 | . | .
O=[N+]([O-])c1ccc(N/N=C/c2cccc(O)c2)cc1 | -10.8 | . | 3.5 | 21.5* | 6.8 | 15.4 | 24.1* | 32.4*
CCCCS(=O)(=O)N1CCCc2nc(C)c(C)cc21 | . | . | 9.3 | . | . | . | . | .
Cc1cccc(C)c1NC(=O)C(c1ccncc1)n1c(=O)c(-c2cc3ccccc3[nH]2)nc2ccccc21 (stereo not given) | 7.6 | . | 3.8 | 47.1* | . | 11.3 | 44.1* | 63.4*
CNC[C@@H](Cc1ccccc1)NC[C@@H](CC1CCCCC1)NCCCc1ccccc1 | 12.6 | . | 1.4 | -4.3 | -4.7 | 7.4 | . | .
CCCCCC[n+]1ccccc1/C=C/c1ccc(N(C)C)cc1 | 12.2 | . | 0.3 | 33.5* | . | 26.6 | 41.0* | 40.8*
CC1(C)CC(=O)C2=C(C1)Nc1ccccc1S2 | -0.1 | . | 14.6 | -10.3 | 1.0 | 0.6 | . | .
O=C(Nc1ccc2ccccc2c1)C(c1ccccc1)n1c(=O)c(-c2cc3ccccc3[nH]2)nc2ccccc21 (stereo not given) | -13.3 | . | -6.1 | 46.8* | . | -14.6 | 41.6* | 66.2*
COCCN1Cc2cc(C(=O)OC)c3c(c2C1=O)c1cc(F)ccc1n3S(=O)(=O)c1cccc(C)c1 | . | . | 1.2 | . | . | . | . | .
Cc1nc2[nH]c(=S)[nH]c2c(=O)[nH]1 | 5.6 | . | 1.3 | -8.2 | 6.0 | 39.4 | . | .
O=C(COCc1ccccc1)N1CCC(Oc2cccnc2)CC1 | . | . | 2.1 | . | . | . | . | .
C[C@@H]1ON(C)[C@H]2C[C@H]3c4[nH]c5c(-c6cccc(F)c6)cccc5c4CCN3C(=O)[C@@H]12 | . | . | -2.3 | . | . | . | . | .
COc1ccccc1N(C)S(=O)(=O)c1ccc(C(=O)Nc2cccc(S(=O)(=O)N3CCOCC3)c2)cc1 | 2.7 | . | 9.1 | -3.3 | 6.6 | -0.4 | . | .
CCCCNc1c(-c2ccc(-c3ccc(C(C)=O)cc3)c(OC)c2)nc2cnccn12 | -10.6 | . | . | 22.9* | 9.0 | -6.5 | 20.8 | 29.7*
CN1OC[C@@H]2CN(S(=O)(=O)c3ccccc3)[C@H](c3ccccc3Br)C[C@@H]21 | -10.6 | . | -4.2 | 32.7* | . | -3.4 | -4.7 | -4.6
